# System: Toxoplasma gondii RH 2F1 tachyzoites (intracellular in HFF)
# Assay: parasite survival relative to DMSO control; higher = less antiparasitic activity, active = 20 or less
# Conditions: 1 µM; 72 h
# Description: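 Primary single-dose screen of the MMV Pandemic Response Box at 1 uM against T. gondii RH-2F1 (beta-galactosidase) tachyzoites in HFF cells, 72 h at 37 C. Parasite growth read by CPRG absorbance at 570 nm and normalised to DMSO-treated infected controls (% survival); pyrimethamine was the reference drug. The paper calls at least 80% inhibition a hit.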
row,Structure (SMILES),parasite survival
1,O=C(Nc1ccc(F)cc1)c1nn(-c2ccccc2)c(=O)cc1Cl,42.6% (inactive)
2,C/C(=N\NC(=O)C1CC1c1ccccc1)c1ccc(NC(=O)c2ccco2)cc1 (stereo not given),47.3% (inactive)
3,CC(=N)N1CC[C@H](SC2=C(C(=O)O)N3C(=O)[C@@H]([C@@H](C)O)[C@H]3C2)C1,53.7% (inactive)
4,Nc1cc(-c2nc3ccccc3[nH]2)n[nH]c1=O,43% (inactive)
5,O=C(NCc1ccc2c3c(cccc13)C(=O)N2)c1cccs1,75.5% (inactive)
6,CCN(CC)CCn1c(=N)n(CC(O)COc2ccc(Cl)cc2Cl)c2ccccc21 (stereo not given),26.7% (inactive)
7,O=S(=O)(Nc1ccc(O)cc1)c1cccc2cccnc12,64.4% (inactive)
8,Cc1ncc([N+](=O)[O-])n1CC(C)O (stereo not given),48.2% (inactive)
9,Nc1nc(=O)c(Br)c(-c2ccccc2)[nH]1,75.4% (inactive)
10,O=C(Nc1ccc(-c2ccccc2)cc1)C1=C(O)C(Cc2ccccc2)OC1=O (stereo not given),54.1% (inactive)
11,O=C(Nc1ccc(N2CCN(C(=O)c3ccccc3)CC2)cc1)c1ccc2c(c1)OCO2,46.9% (inactive)
12,COc1cc(NC(=O)CN2C(=O)NC(c3ccccc3)(c3ccccc3)C2=O)cc(OC)c1,49.2% (inactive)
13,CC(=O)Oc1ccccc1C(=O)Nc1ncc([N+](=O)[O-])s1,75.8% (inactive)
14,CC[C@H](CO)Nc1nc(NCc2ccccc2)c2ncn(C(C)C)c2n1,87.1% (inactive)
15,CCCCCCCCCN1C[C@@H](O)[C@H](O)[C@@H](O)[C@@H]1CO,56.8% (inactive)
16,COc1ccccc1NC(=O)c1ccccc1Sc1ccc([N+](=O)[O-])cc1,52% (inactive)
17,Fc1ccc2c(/C=C/c3cccnc3)c[nH]c2c1,29.1% (inactive)
18,Nc1ccc(-c2nc3cc(C(F)(F)F)ccc3n2C23CC4CC(CC(C4)C2)C3)cc1,53% (inactive)
19,CC(C)(C)NC(=O)[C@@H]1C[C@@H]2CCCC[C@@H]2CN1C[C@@H](O)[C@H](Cc1ccccc1)NC(=O)[C@H](CC(N)=O)NC(=O)c1ccc2ccccc2n1,39% (inactive)
20,Cn1c2ccccc2c(=O)c2c(O)cccc21,49.5% (inactive)

row,Structure (SMILES),parasite survival
1,CC(C)N(c1cc(-c2ccccc2)sc1C(=O)O)C(=O)[C@H]1CC[C@H](C)CC1,65% (inactive)
2,Nc1nc(N)c2c(Sc3ccccc3)cccc2n1,11.4% (active)
3,COc1ccc(C)cc1NC(=O)c1ccc(S(=O)(=O)N2CCCCC2)cc1,60% (inactive)
4,CN(C/C=C/C#CC(C)(C)C)Cc1cccc2ccccc12,41.6% (inactive)
5,CC[C@H]1OC(=O)[C@H](C)[C@@H](O[C@H]2C[C@@](C)(OC)[C@@H](O)[C@H](C)O2)[C@H](C)[C@@H](O[C@@H]2O[C@H](C)C[C@H](N(C)C)[C@H]2O)[C@](C)(O)C[C@@H](C)C(=O)[C@H](C)[C@@H](O)[C@]1(C)O,13.9% (active)
6,C[C@@H](NC(=O)c1cccc(-c2cnc(-c3cc4ccccc4cn3)[nH]2)c1)c1ccc(F)cc1,11.6% (active)
7,COc1cc(C(C(=O)NC2CCCCC2)N(C(=O)Cc2c[nH]c3ccccc23)c2ccc(C(C)C)cc2)cc(OC)c1OC (stereo not given),46.5% (inactive)
8,Cc1ccc(NC(=O)c2cc(Cl)ccc2O)cc1,42.3% (inactive)
9,CSC[C@H]1CN(Cc2c[nH]c3c(N)ncnc23)C[C@@H]1O,45.9% (inactive)
10,O=C1NC(=O)C(Br)=C1Br,35.2% (inactive)
11,NCc1ccc(S(N)(=O)=O)cc1,84.2% (inactive)
12,O=C(NCCN1CCCCC1)c1cccc(C(F)(F)F)c1,67.5% (inactive)
13,CCOC(=O)/C=C/[C@H](C[C@@H]1CCNC1=O)NC(=O)[C@@H](CC(=O)[C@@H](NC(=O)c1cc(C)on1)C(C)C)Cc1ccc(F)cc1,48.2% (inactive)
14,CC(C)(C)NC(=O)[C@@H]1CN(Cc2cnc3occc3c2)CCN1C[C@@H](O)C[C@@H](Cc1ccccc1)C(=O)N[C@H]1c2ccccc2C[C@H]1O,58.1% (inactive)
15,Nc1nc(O)c(Br)c(-c2cccc(Cl)c2)n1,63.8% (inactive)
16,COc1cc(NS(=O)(=O)c2ccc(C)cc2)c2ncccc2c1,2.97% (active)
17,NC(=O)c1[nH]c2ccc(S(N)(=O)=O)cc2c1-c1ccccc1,72.1% (inactive)
18,O=S(=O)(Nc1ccccc1)c1ccc(NC(=S)Nc2ccccc2)cc1,47.2% (inactive)
19,COc1ccc2sc3c(c2c1)NC(C)CNC3=O (stereo not given),6.94% (active)
20,O=C(O)c1cc(-c2ccc(Br)cc2)nc2ccc(Cl)cc12,72.8% (inactive)
